Source: PubChem BioAssay
Shown are actives, neighbours in structure and some others; about 6.3% of the full set was active somewhere.
tim23-1 inh: growth inhibitors of tim23-1 mutant yeast; S. cerevisiae tim23-1 growth, BacTiter-Glo luminescence, 24 h; inhibition, % at 20 µM; 330,000 tested, 1.3% active; AID 463212;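 active means growth inhibition of the mutant yeast at or above 50%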;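 further: temperature-sensitive mutant grown at 25 °C; plate controls were DMSO-treated mutant yeast for no effect and medium wells lacking yeast for full effect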
tim10-1 inh: tim10-1 yeast growth inhibition. S. cerevisiae tim10-1 ts strain growth, BacTiter-Glo, 24 h. inhibition, % at 20 µM. 330,000 tested, 2.2% active. AID 463190;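 active means inhibition of at least 40%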;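 further: mutant grown at 25 °C; 0% = DMSO wells with yeast and 100% = wells holding no yeast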
Mdm2 MdmX PPI: inhibitors of human Mdm2/MdmX interaction | O15151+Q00987 | SaOS-2 split-luciferase Mdm2/MdmX complementation, luminescence | inhibition, % at 8 µM | 330,000 tested, 3% active | AID 485346;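 active means inhibition of at least 50% at 8 µM in the primary screen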
MPTP block: blocks calcium-induced mitochondrial swelling | isolated mouse mitochondria, Ca2+ swelling absorbance, 30 min | inhibition, % at 10 µM | 360,000 tested, 1.4% active | AID 602449;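 active means inhibition of 50% or more, scaled per plate between neutral and stimulator controls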;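 further: 0% = DMSO wells given calcium and 100% = 1 mM EGTA wells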
TIM10 inh: inhibits growth of TIM10 yeast strain | S. cerevisiae TIM10 strain growth, BacTiter-Glo luminescence, 24 h | inhibition, % at 10 µM | 330,000 tested, 1.4% active | AID 463195;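 active means inhibition of 40% or more at the single tested concentration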;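 further: wild-type TIM10 isogenic control strain grown at permissive 25 °C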
Mdm2 MdmX conf: human Mdm2/MdmX binding inhibition, confirmed; shares compounds with Mdm2 MdmX PPI; luminescent assay; inhibition, % at 8 µM; 10,000 tested, 55% active; AID 489028; in the data active means inhibition above about 40%
FLuc counter: counter-screen for Mdm2/MdmX inhibitors: full-length luciferase; shares compounds with Mdm2 MdmX PPI; SaOS-2 full-length luciferase counterscreen, luminescence; inhibition, % at 8 µM; 6,200 tested, 77% active; AID 504607;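 active means mean inhibition at 8 µM reaching about 37%, which flags the compound as non-specific, limit read from the data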;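 further: p53-null SaOS-2 cells with luciferase driven by a doxycycline-inducible promoter; compound on cells about two nights before reading with doxycycline added after day one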
Active calls of the source: *; / = no result shown.

SMILES	tim23-1 inh	tim10-1 inh	Mdm2 MdmX PPI	MPTP block	TIM10 inh	Mdm2 MdmX conf	FLuc counter
O=S1(=O)N[C@H](Cc2ccccc2)COc2cc(N3CCC[C@H]3CO)ccc21	/	/	/	0	/	/	/
CCN(C(=O)c1ccc2c(Cl)c3c(nc2c1)CCC3)c1ccc(C)c(C)c1	45	37	53*	-1	11	43*	82*
CCOC(=O)c1c(NC(=O)CSc2nnnn2-c2ccccc2OCC)sc2c1CC(C)(C)NC2(C)C	15	9	58*	1	5	41*	73*
CC(C)(C)c1ccccc1OCC(=O)NCCC(=O)O	-4	8	23	0	5	/	/
FC(F)(F)c1cccc(-c2nc3nc(Cl)c(Cl)nc3[nH]2)c1	5	-8	80*	9	7	75*	69*
COc1ccc2cc(CN(CC3CCCO3)C(=O)Nc3ccccc3OC)c(=O)[nH]c2c1 (centres undefined)	12	10	59*	1	18	53*	63*
C[C@H](CO)N1C[C@H](C)[C@H](CN(C)C(=O)NC2CCCCC2)Oc2ncc(Br)cc2C1=O	/	/	/	-2	/	/	/
O=C(N/N=C/c1ccccn1)c1cc(C2CC2)nc2ccccc12	4	22	-8	0	10	/	/
Fc1ccc(NC(=S)NCc2ccccc2)cc1	34	14	-22	1	6	/	/
O=C(CSc1nc2ccc(Nc3nc(N4CCOCC4)nc(N4CCOCC4)n3)cc2s1)N1CCOCC1	6	16	33	-1	10	/	/
Cc1ccc(-n2c(C)c([N+](=O)[O-])c3ccc(O)c(CN(C)C)c32)cc1	16	24	85*	0	6	80*	54*
CN=C1S/C(=C\c2ccc(Cl)cc2)C(=O)N1C	3	-1	-4	-1	2	/	/
COC(=O)c1[nH]c2ccc(Br)cc2c1NC(=O)CN1CCN(C2CCCCC2)CC1	1	6	99*	1	9	99*	51*
Cc1cc(Cl)n2c(nc3ccccc32)c1C#N	/	/	/	-2	/	/	/
CC[C@H](C)[C@@H]1NC(=O)[C@H]([C@@H](C)CC)NC(=O)[C@@H](CC(C)C)NC(=O)[C@H](Cc2ccccc2)NC(=O)[C@H](Cc2ccccc2)NC(=O)[C@@H]2CCCN2C(=O)[C@@H]2CCCN2C(=O)[C@H](C(C)C)NC(=O)[C@H](CC(C)C)NC1=O	21	22	52*	1	3	12	/
COc1ccc(-c2nc(-c3ccccc3)c(-c3cc([N+](=O)[O-])ccc3C)[nH]2)cc1OC	42	39	19	0	11	/	/
O=C(CN1C(=O)c2ccccc2S1(=O)=O)N1CCc2ccccc2C1	16	10	55*	0	5	39	77*
Cc1ccc(S(=O)(=O)N2C[C@H]3C(=O)C[C@@H](c4cccc(Cl)c4)N(S(=O)(=O)c4ccc(C)cc4)[C@H]3C[C@H]2c2ccccc2)cc1	/	/	/	0	/	/	/
Cc1ccc(OCC(=O)NNC(=O)Nc2ccc(Cl)cc2)c(Br)c1	-19	-3	16	12	-24	/	/
COc1cc(OC)c(NC(=O)C(=O)CC(=O)c2ccc(C)cc2C)cc1Cl	14	-8	51*	5	-3	29	81*
O=C(Nc1cccc([N+](=O)[O-])c1)N(c1ccccc1)c1ccccc1	/	/	/	1	/	/	/
COc1ccc(-n2ncc3c(NCc4ccc5c(c4)OCO5)ncnc32)cc1	-2	9	59*	1	-5	-31	/
Cc1ccc(OC(=O)N(C)C[C@@H]2OCc3cn(nn3)CCCC(=O)N([C@@H](C)CO)C[C@H]2C)cc1	/	/	/	-2	/	/	/
CC1(C)Cc2c(c(N3CCOCC3)nc3sc4c(NN)ncnc4c23)CS1	11	33	61*	-1	-9	12	/
O=C(COc1ccc(Cl)cc1)OCc1ccc(Cl)cc1	/	/	/	0	/	/	/
SMILES	tim23-1 inh	tim10-1 inh	Mdm2 MdmX PPI	MPTP block	TIM10 inh	Mdm2 MdmX conf	FLuc counter
Cc1ccc(-c2cc(C(F)F)n3ncc(C(=O)Nc4c(C)nn(Cc5c(Cl)cccc5Cl)c4C)c3n2)cc1	-10	24	80*	-2	-16	-9	/
Cc1ccc(S(=O)(=O)CCC(=O)Nc2nc(-c3cccnc3)cs2)cc1	8	21	58*	0	10	36	66*
O=C(N/N=C/c1ccc[nH]1)c1ccc(COc2cccc3cccnc23)cc1	15	6	97*	-1	18	83*	52*
CN1CCN(CC(=O)Nc2nc3c(s2)CCCC3)CC1	4	6	22	-3	36	/	/
CCc1nc2c(OCC(=O)c3ccc(F)cc3)cccn2c1N(C)C(=O)C(C)C	/	/	/	0	/	/	/
C/C(=N\NC(=O)COc1ccccc1-c1ccccc1)c1ccc(O)cc1O	21	17	64*	37	8	47*	37*
Clc1ccc(-c2csc(=Nc3cccnc3)n2CCCn2ccnc2)cc1Cl	20	27	66*	2	32	36	55*
O=C(CCS(=O)(=O)c1ccccc1)Nc1nc2ccc(F)cc2s1	1	-6	67*	0	-10	65*	72*
COC(=O)N1CCCCC1c1cc(C(=O)NCc2ccccc2)no1 (centres undefined)	/	/	/	0	/	/	/
O=C(Nc1ccccc1[N+](=O)[O-])c1cc2ccccc2nc1Cl	-31	-9	64*	1	-22	-26	/
O=C1C2C3CCCC3=C3CCCC3C2C(=O)N1c1cccc(Cl)c1 (centres undefined)	24	16	25	0	28	/	/
CCOC(=O)Nc1ccc2c(c1)N(C(=O)CCN(CC)CC)c1ccccc1CC2	15	5	-5	1	8	/	/
CCOC(=O)C1=C(C)NC(C)=C(C(=O)OCC)C1c1ccncc1	/	/	/	1	/	/	/
O=C(COC(=O)c1n[nH]c2ccccc12)NC(=O)NC12CC3CC(CC(C3)C1)C2	-26	14	54*	8	-4	34	72*
COc1ccc([C@H]2CC(=O)C=C(c3cc4ccccc4s3)C2)cc1OC	-8	-2	29	3	-5	/	/
CC(C)[C@H](NC(=O)OCc1ccccc1)C(=O)OCC(=O)N1CCCCC1	/	/	/	0	/	/	/
COc1cc(/C=C/c2ccc3cccc(O)c3n2)cc(Cl)c1OC	18	39	100*	1	10	-35	/
Cc1cc(N/N=C/c2ccccc2Cl)nc(NCc2ccccc2)n1	33	-21	72*	8	-5	38	/
CCC1C(=NO)C(CC)C(c2ccccc2)NC1c1ccccc1 (centres undefined)	23	28	52*	9	32	37	/
O=C(Nc1ccccc1)c1nc[nH]c1C(=O)NCCN(CCNC(=O)c1[nH]cnc1C(=O)Nc1ccccc1)CCNC(=O)c1[nH]cnc1C(=O)Nc1ccccc1	0	-1	62*	0	7	9	/
Cc1noc(C)c1Cn1c(C)c(C(=O)NCc2ccc3c(c2)OCCO3)sc1=O	/	/	/	-2	/	/	/
